The full list was thinned out, with hits kept by preference.
FBPA Giardia inh: Giardia lamblia aldolase inhibition; A8B2U2; purified Giardia FBPA; Potency, µM (titrated, usually from 59.6 µM), without a hit: at the highest dose activity, negative = inhibition, hits mostly inhibitors; 290,000 tested, 0.71% active; AID 2451; note: potency is the fitted concentration of half-maximal effect; % is set by controls: 0 for no effect and ±100 for the full control effect; nearly all actives have a fitted effect of over 55% in size
Target sequence (A8B2U2 whole entry, looked up): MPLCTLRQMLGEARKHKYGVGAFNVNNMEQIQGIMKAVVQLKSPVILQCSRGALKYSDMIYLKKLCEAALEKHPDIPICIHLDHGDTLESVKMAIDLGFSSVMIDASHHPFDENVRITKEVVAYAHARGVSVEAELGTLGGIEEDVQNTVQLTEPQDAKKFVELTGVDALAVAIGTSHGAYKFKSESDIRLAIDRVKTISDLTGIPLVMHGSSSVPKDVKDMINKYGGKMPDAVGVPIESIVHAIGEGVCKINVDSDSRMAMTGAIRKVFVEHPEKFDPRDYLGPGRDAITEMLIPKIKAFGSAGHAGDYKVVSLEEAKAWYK
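Giardia FBPA (40 nM reagent) was preincubated 10 min at RT with compound (up to 57.5 uM final), then substrate plus GAPDH/TPI/NAD/arsenate coupling system with diaphorase/resazurin was added; resorufin fluorescence (525/598 nm) was read after 20 min.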
TbPYK inhibitor: T. brucei pyruvate kinase inhibition; AID 624173; TbPYK enzyme, Kinase-Glo Plus ATP luminescence, 45 min; Q57TT1; 410,000 tested, 0.12% active; Potency, µM (highest dose often 76.8 µM), without a hit: at the top dose activity, negative = inhibition, actives largely listed as inhibitors; note: potency is the fitted concentration of half-maximal effect; % is set by controls: 0 for no effect and ±100 for the full control effect; nearly all actives have a fitted effect of over 50% in size
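Quantitative HTS: titrated library compounds versus trypanosomal pyruvate kinase in TEA buffer (pH 7.2) containing KCl, MgCl2, BSA and Tween-20. Reactions were initiated with ADP, 130 uM final. Kinase-Glo Plus luminescence was read after 45 min at RT.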
LmPK inh: LmPK (Leishmania mexicana) enzyme inhibition. Q27686. purified LmPK, Kinase-Glo ATP luminescence, 1 h. Potency, µM (doses to about 57.5 µM), without a hit: top-dose activity change, negative = inhibition, hits mostly inhibitors. 290,000 tested, 0.37% active; note: potency is the fitted concentration of half-maximal effect; % is set by controls: 0 for no effect and ±100 for the full control effect
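qHTS format; LmPK 0.1 nM; substrates PEP 0.5 mM and ADP 0.1 mM. One-hour room-temperature incubation, then coupled luciferase luminescence; 0.5 nM enzyme wells mark activation.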
Shiga inhibitor: blocks Shiga toxin action in Vero cells; Vero cells, Shiga toxin protein synthesis inhibition reporter; inhibition, % at 38.7 µM; 290,000 tested, 9.2% active; AID 2315; in the data active = inhibition mostly above about 28%, no sharp cut-off; inactive = mostly below about 43%; note: 0% is about no effect
RE007 growth inh: less growth of the S. pombe RE007 Vpr strain. S. pombe RE007 Vpr strain, BacTiter-Glo ATP luminescence, 24 h. Potency, µM (titrated, usually from 92.2 µM), for the others: top-dose activity change, negative = less growth, actives largely listed as inhibitors. 360,000 tested, 0.21% active. AID 651644; active = well fitted falling curve with a large enough effect; inconclusive = small, poorly fitted or top-dose-only effect; inactive = no such curve, though single readings can be large or run the other way; note: potency is the fitted concentration of half-maximal effect; % is set by controls: 0 for no effect and ±100 for the full control effect; nearly all actives have a fitted effect of over 50% in size
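Fission yeast RE007 carrying one integrated HIV-1 vpr copy, seeded at OD 0.01 in PMG+AL medium with 23 nL pinned compound. Grown 24 h at 30 degrees; viability read by BacTiter-Glo luminescence after 5 min.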
Cycloheximide cs: affects cycloheximide protein synthesis inhibition readout, counter-screen | 300,000 tested, 12% active | cell reporter, cycloheximide protein synthesis inhibition counterscreen | max response, %; in the data active = max response mostly above about 13%, no sharp cut-off; inactive = mostly below about 14%; note: read at 38.3 µM for the half of the compounds with a filed dose; 0% is about no effect
* marks the source's active call; other numbers are inactive results. Unless noted, calls come from the whole dose curve; as a rule, active = well fitted curve in the direction sought with a large enough effect; inconclusive = small, poorly fitted or top-dose-only effect, or another doubt; inactive = no such curve, though single readings can be large; an effect the other way counts as inactive or inconclusive.

How did O=C(Nc1nc(OCC(F)(F)F)cnc1/C=C\c1ccccc1)c1ccccc1 do in these assays?
TbPYK inhibitor: 2%; RE007 growth inh: 0%

Results for Cc1cc(C(=O)Nc2cccc(C(=O)O)c2)c(C)o1 ?
FBPA Giardia inh: -2%; TbPYK inhibitor: -1%; LmPK inh: -3%; Shiga inhibitor: 20; RE007 growth inh: -7%; Cycloheximide cs: 3

Results for CCCCCCCCCCCCCCCC(=O)OC(C)C ?
TbPYK inhibitor: -9%

Results for Cc1ccc(CSc2nc3ccccc3c(=O)n2Cc2ccco2)cc1 ?
FBPA Giardia inh: 1%; TbPYK inhibitor: -17%; LmPK inh: 2%; Shiga inhibitor: 63*; RE007 growth inh: -12%; Cycloheximide cs: 13

What do the screens show for `CC(=O)c1ccc(NC(=O)c2ccc(-c3nc(COc4ccc(C)cc4)c(C)o3)cc2)cc1`?
TbPYK inhibitor: -5%

Results for S=c1[nH]nc(-c2ccco2)n1/N=C/c1ccccn1 ?
FBPA Giardia inh: inconclusive; LmPK inh: 3%; Shiga inhibitor: -12; Cycloheximide cs: -2

Results for O=C(NNC(=O)C1CC2CCC1C2)c1sc2ccccc2c1Cl (stereo not drawn) ?
FBPA Giardia inh: -3%; TbPYK inhibitor: -1%; LmPK inh: -1%; Shiga inhibitor: 85*; RE007 growth inh: -3%; Cycloheximide cs: 54*

How did Cc1c(C(=O)Nc2ccc3c(c2)OCO3)oc2ccccc12 do in these assays?
FBPA Giardia inh: -7%; TbPYK inhibitor: -7%; LmPK inh: 0%; Shiga inhibitor: 121*; RE007 growth inh: -6%; Cycloheximide cs: 43

What do the screens show for `CCOc1cc(/C=N\NC(=O)c2c(C)nc3ccccn23)ccc1O`?
FBPA Giardia inh: -1%; TbPYK inhibitor: -16%; LmPK inh: 4%; RE007 growth inh: 3%; Cycloheximide cs: 13*

How did c1ccc(COc2ccc(-c3sc(Nc4ccccc4)n[n+]3-c3ccccc3)cc2)cc1 do in these assays?
FBPA Giardia inh: inconclusive; LmPK inh: 3%; Shiga inhibitor: 35*; Cycloheximide cs: 20*

Results for O=C(Nc1ccc2nn(-c3ccccc3)nc2c1)c1ccco1 ?
FBPA Giardia inh: -8%; TbPYK inhibitor: 0%; LmPK inh: 3%; Shiga inhibitor: 72*; RE007 growth inh: -14%; Cycloheximide cs: 47*

Results for CC(=O)c1cccc(NC(=O)c2cc(-c3ccco3)on2)c1 ?
FBPA Giardia inh: 0%; TbPYK inhibitor: -3%; LmPK inh: -5%; Shiga inhibitor: 97*; RE007 growth inh: 20%; Cycloheximide cs: 35*

How did NNc1nc(-c2ccccc2)cs1 do in these assays?
FBPA Giardia inh: inconclusive; TbPYK inhibitor: -8%; LmPK inh: -3%; Shiga inhibitor: 93; RE007 growth inh: 71%; Cycloheximide cs: 34*

Results for O=c1[nH]c(SCc2ccc(Br)cc2)nc2c1CCCC2 ?
TbPYK inhibitor: 7%

How did COc1ccc(C(=O)N2CCN(Cc3ccccc3C(F)(F)F)CC2)cc1 do in these assays?
FBPA Giardia inh: inconclusive; TbPYK inhibitor: -1%; LmPK inh: 0%; Shiga inhibitor: -11; RE007 growth inh: 6%; Cycloheximide cs: -6

What do the screens show for `CCCCc1nc2cc(C(=O)N3CCC(O)CC3)ccc2o1`?
FBPA Giardia inh: -5%; TbPYK inhibitor: -7%; LmPK inh: -9%; Shiga inhibitor: 47*; RE007 growth inh: -10%; Cycloheximide cs: 38*

What do the screens show for `COc1cccc(/C=C/C(=O)Oc2ccc(C(=O)c3ccc(F)cc3)cc2)c1`?
FBPA Giardia inh: 0%; TbPYK inhibitor: -1%; LmPK inh: 1%; Shiga inhibitor: -9; RE007 growth inh: 7%; Cycloheximide cs: -7

Results for CCc1c(C(=O)N/N=C/c2ccsc2)csc1C ?
FBPA Giardia inh: -9%; TbPYK inhibitor: 1%; LmPK inh: 0%; Shiga inhibitor: active; RE007 growth inh: 0%; Cycloheximide cs: 39*

How did O=C(NNC1=C(C(=O)C(F)(F)F)CCC1)c1cccnc1 do in these assays?
FBPA Giardia inh: 4%; TbPYK inhibitor: 2%; LmPK inh: 8%; Shiga inhibitor: 50; RE007 growth inh: 15%; Cycloheximide cs: 38*

How did CC[C@@]1(c2ccccc2)C(=O)N(C(=O)OC)N1C(=O)OC do in these assays?
FBPA Giardia inh: -8%; TbPYK inhibitor: -7%; LmPK inh: 1%; Shiga inhibitor: 3; RE007 growth inh: 14%; Cycloheximide cs: 5

What do the screens show for `CCCCc1c(O)nc(SCC(=O)N2CCCCC2)[nH]c1=O`?
FBPA Giardia inh: 12%; TbPYK inhibitor: 2%; LmPK inh: 1%; Shiga inhibitor: 65; RE007 growth inh: 33%; Cycloheximide cs: 17*

What do the screens show for `O=C(O)c1ccc(/C=N/NC(=O)c2ccc3c(c2)OCCO3)cc1`?
TbPYK inhibitor: 0%; LmPK inh: -3%; Shiga inhibitor: 22; RE007 growth inh: -21%; Cycloheximide cs: 21*

What do the screens show for `Cc1cc(NC(=O)c2sc(Nc3ccc(F)cc3)nc2N)no1`?
FBPA Giardia inh: -7%; TbPYK inhibitor: -3%; LmPK inh: 4%; Shiga inhibitor: 103; RE007 growth inh: 1%; Cycloheximide cs: 28*

Results for O=[N+]([O-])c1cccc2c([N+](=O)[O-])cccc12 ?
TbPYK inhibitor: -3%; RE007 growth inh: -4%

How did O=c1c2ccccc2nc(SCc2nnc(-c3ccccc3Br)o2)n1Cc1ccco1 do in these assays?
FBPA Giardia inh: 5%; TbPYK inhibitor: -4%; LmPK inh: 0%; Shiga inhibitor: -9; RE007 growth inh: 14%; Cycloheximide cs: 17*

How did COc1ccc(Cc2nc(-c3ccc(Cl)cc3)no2)cc1 do in these assays?
FBPA Giardia inh: -1%; TbPYK inhibitor: 3%; LmPK inh: -9%; Shiga inhibitor: 49*; RE007 growth inh: inconclusive; Cycloheximide cs: 21*

Results for CCn1c(SCc2ccc(C(=O)Nc3nccs3)cc2)nnc1-c1ccc(NC(C)=O)cc1 ?
FBPA Giardia inh: 6%; TbPYK inhibitor: -5%; LmPK inh: 3%; Shiga inhibitor: -3; RE007 growth inh: -12%; Cycloheximide cs: 8

How did COc1ccccc1N=C1SCC(=O)N1Cc1ccco1 do in these assays?
FBPA Giardia inh: 4%; TbPYK inhibitor: -3%; LmPK inh: 0%; Shiga inhibitor: 14; RE007 growth inh: -16%; Cycloheximide cs: 1
